The list is not random: actives were taken first. Their share in the collection is about 3.4%.
Giardia FBPA inh: inhibitors of Giardia lamblia fructose-1,6-bisphosphate aldolase | purified Giardia FBPA | A8B2U2 | hit rate 0.71% among 290,000 | Potency, µM (top dose mostly 59.6 µM), for the others: at the top dose activity, negative = inhibition, actives largely listed as inhibitors | AID 2451; note: nearly all actives have a fitted effect of over 55% in size
Target sequence (A8B2U2 whole entry, looked up): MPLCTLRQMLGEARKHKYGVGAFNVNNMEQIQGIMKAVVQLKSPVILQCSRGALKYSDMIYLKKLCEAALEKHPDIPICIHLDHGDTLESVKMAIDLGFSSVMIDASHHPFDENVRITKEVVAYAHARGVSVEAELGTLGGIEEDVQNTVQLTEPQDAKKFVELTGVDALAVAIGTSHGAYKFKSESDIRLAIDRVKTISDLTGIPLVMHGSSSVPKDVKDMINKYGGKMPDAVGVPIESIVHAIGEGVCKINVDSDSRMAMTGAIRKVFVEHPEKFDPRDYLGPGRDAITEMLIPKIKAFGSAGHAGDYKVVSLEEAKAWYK
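Giardia FBPA (40 nM reagent) was preincubated 10 min at RT with compound (up to 57.5 uM final), then substrate plus GAPDH/TPI/NAD/arsenate coupling system with diaphorase/resazurin was added; resorufin fluorescence (525/598 nm) was read after 20 min.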
AmpC detergent: blocks E. coli AmpC beta-lactamase in detergent assay; P00811; AmpC hydrolysis of nitrocefin, absorbance 480 nm, 0.01% Triton; Potency, µM (titrated, usually from 114 µM), for inactives: at the highest dose activity change, negative = inhibition, usual class: inhibitors; hit rate 0.041% among 370,000;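 note: 0% = no-compound wells and -100% = no-enzyme wells; nearly all actives have a fitted effect of over 25% in size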
Target sequence (P00811 whole entry, looked up): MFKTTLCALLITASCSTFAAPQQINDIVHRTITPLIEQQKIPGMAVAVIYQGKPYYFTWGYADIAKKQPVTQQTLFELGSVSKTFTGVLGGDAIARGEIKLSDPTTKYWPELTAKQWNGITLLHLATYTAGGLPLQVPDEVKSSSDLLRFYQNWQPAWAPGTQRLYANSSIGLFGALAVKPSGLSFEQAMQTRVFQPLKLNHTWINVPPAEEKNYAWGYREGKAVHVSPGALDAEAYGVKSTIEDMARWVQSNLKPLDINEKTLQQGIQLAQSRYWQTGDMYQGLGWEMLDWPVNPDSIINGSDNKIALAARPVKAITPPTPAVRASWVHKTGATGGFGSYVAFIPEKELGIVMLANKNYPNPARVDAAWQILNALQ
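20 mM phosphate pH 7.0 + 0.01% (detergent screen) or 0.0001% Triton X-100; 5.3 nM AmpC reagent; cpd preinc 15 min RT; nitrocefin (800 uM stock) to start; A480 q20 s × 4 min; Activity was normalised to no-enzyme and no-compound control wells.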
AmpC no deterg: blocks E. coli AmpC beta-lactamase in detergent-free assay; AID 485341; Potency, µM (titrated, usually from 57.1 µM), without a hit: at the top dose activity change, negative = inhibition, hits mostly inhibitors; AmpC nitrocefin hydrolysis, absorbance 480 nm, 0.0001% Triton; hit rate 0.52% among 330,000; P00811;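 note: plate controls were no compound for no effect and no enzyme for full effect; nearly all actives have a fitted effect of over 20% in size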
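20 mM phosphate pH 7.0 + 0.01% (detergent screen) or 0.0001% Triton X-100; 5.3 nM AmpC reagent; cpd preinc 15 min RT; nitrocefin (800 uM stock) to start; A480 q20 s × 4 min; Activity was normalised to no-enzyme and no-compound control wells.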
Sm TGR block: blocks Schistosoma mansoni thioredoxin glutathione reductase. purified TGR, DTNB reduction, TNB absorbance 405 nm. Potency, µM (doses to about 114 µM), for the others: at the top dose activity change, negative = inhibition, most hits filed as inhibitors. hit rate 3% among 360,000; note: nearly all actives have a fitted effect of over 60% in size
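First, TGR (20 nM dispensed) and NADPH were mixed with compound. Second, a 15 min room-temperature incubation followed. Third, further NADPH and then DTNB were added to start the reaction. Finally, TNB absorbance was monitored kinetically.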
RE007 growth inh: less growth of the S. pombe RE007 Vpr strain; S. pombe RE007 Vpr strain, BacTiter-Glo ATP luminescence, 24 h; Potency, µM (series often up to 92.2 µM), without a hit: top-dose activity change, negative = less growth, hits mostly inhibitors; hit rate 0.21% among 360,000; AID 651644; active = well fitted falling curve with a large enough effect; inconclusive = small, poorly fitted or top-dose-only effect; inactive = no such curve, though single readings can be large or run the other way; note: nearly all actives have a fitted effect of over 50% in size
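Fission yeast strain RE007, carrying one chromosomally integrated HIV-1 vpr copy, was seeded at OD 0.01 in PMG+AL medium with 23 nL pinned compound. After 24 h at 30 °C and 99% humidity, viability was read by BacTiter-Glo luminescence.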
An asterisk follows results filed as active; ? = inconclusive; nt = not tested or not shown; [ ] = remark or other dose. Unless noted, calls come from the whole dose curve; as a rule, active = well fitted curve in the direction sought with a large enough effect; inconclusive = small, poorly fitted or top-dose-only effect, or another doubt; inactive = no such curve, though single readings can be large; an effect the other way counts as inactive or inconclusive. Unless noted, % is set by controls: 0 for no effect and ±100 for the full control effect; potency is the fitted concentration of half-maximal effect.

SMILES	Giardia FBPA inh	AmpC detergent	AmpC no deterg	Sm TGR block	RE007 growth inh
O=C(NN=C1CCCCCC1)c1cc2ccccc2cc1O	19.9%	2.3%	-47.6%	9.2%	9.7%
O=C(CC1CCCCC1)c1c(O)c2ccccc2oc1=O	12.7%	3.0%	-19.3%	50.1µM*	-7.8%
O=C(/C=C/c1ccco1)Nc1ccc2c(c1)OCO2	-16.8%	-6.3%	-26.0%	14.1µM*	5.5%
CN(Cc1ccco1)c1ncnc2ccc(-c3ccoc3)cc12	-9.9%	-1.7%	4.4%	20µM*	nt
c1ccc(-c2ccc(C(c3ccccc3)n3ccnc3)cc2)cc1 (centres undefined)	?	5.5%	-6.7%	7.4%	-7.0%
CCCC[C@H]1CCCO[C@@](C(=O)NCc2ccccc2)(C(F)(F)F)C1	0.1%	nt	nt	nt	nt
N=C1/C(=C\c2ccc(-c3cccc(Cl)c3)o2)C(=O)N=C2SC=C(c3ccccc3)N12	?	-6.8%	15.8µM*	?	-22.5%
Nc1nc(=S)c2ncn(C3CCCCC3)c2[nH]1	nt	nt	nt	nt	-7.8%
C/C=C\C=C\C(=O)Nc1cccc(C2=NOC3(C2)C[C@H](C(N)=O)N(C(=O)c2ccccc2C(=O)c2ccccc2)C3)c1 (some centres undefined)	-14.0%	-6.1%	133.7%	3.16µM*	6.6%
COC(=O)c1[nH]c2ccc(F)cc2c1NC(=O)CCN1CC(C)OC(C)C1 (centres undefined)	-13.5%	-1.1%	-0.4%	-8.4%	15.9%
CC(=O)N1CCN(C(=O)c2ccc(-n3c(C)ccc3C)cc2)CC1	-0.3%	3.3%	31.7%	-29.2%	3.1%
Oc1ccc(C2C=C(c3ccc(F)cc3)Nc3ncnn32)cc1 (centres undefined)	-2.3%	-0.9%	-27.2%	44.7µM*	-12.1%
COc1ccc(-c2oc3c(CC=C(C)C)c(O[C@H]4OC(CO)C(O)C(O)C4O)cc(O)c3c(=O)c2O[C@@H]2OC(C)C(O)C(O)C2O)cc1 (some centres undefined)	-1.3%	nt	nt	nt	nt
COc1ccc(NC(=O)C2CCCN2S(=O)(=O)c2ccc(C)cc2)cc1 (centres undefined)	1.7%	1.3%	-12.6%	0.4%	1.6%
COC(=O)CCC(=O)OC1(C)C(=O)C2=CN(Cc3ccc4c(c3)OCO4)C(c3ccc(OC)cc3)=CC2=C(Br)C1=O (centres undefined)	-19.5%[12.9 µM]	nt	nt	nt	2.8%
Cc1c(C(=O)NCc2cccc(Cl)c2)sc2nc3n(c(=O)c12)CCCC3	nt	26.9%	nt	14.1µM*	nt
O=C(NCC1CCCO1)c1cc(-c2ccco2)nc2ccccc12 (centres undefined)	0.0%	-14.9%	-19.2%	35.5µM*	-12.5%
CCOC(=O)C1CCN(Cc2ccc(OC)c(C)c2OC)CC1	-28.0%	?	-1.8%	-6.8%	-3.4%
N#CC(c1ccccn1)c1ncc(C(F)(F)F)cc1Cl (centres undefined)	-5.6%	0.7%	-7.4%	23.8%	1.6%
Cc1ccc(-n2c(C)c(C)c3c(NCCCO)ncnc32)cc1	-13.4%	2.1%	30.8%	-5.2%	-3.0%
O/N=C1\CCCc2ccc3ccccc3c21	-21.5%	4.6%	-45.7%	-22.1%	-2.5%
CCOC(=O)/C(C(=O)Nc1ccccc1Cl)=C1/NC(C)(C)Cc2ccccc21	-9.1%	0.9%	1.0%	14.0%	10.0%
CC(=O)Nc1ccc2nc(CN3CCN(Cc4ccc(F)cc4)C(CCO)C3)ccc2c1 (centres undefined)	-23.0%	-6.8%	35.7%	25.1µM*	-3.3%
O=C(C1CCN(C2CC(=O)N(c3cccc(Cl)c3)C2=O)CC1)N1CCCC1 (centres undefined)	-2.7%	?	16.8%	22.4µM*	12.6µM*
CCOC(=O)CNC(=O)N1CCCC(CNS(=O)(=O)c2cccs2)C1 (centres undefined)	5.1%	4.1%	-5.3%	2.8%	3.0%
SMILES	Giardia FBPA inh	AmpC detergent	AmpC no deterg	Sm TGR block	RE007 growth inh
Cc1ccc(NC(=S)N/C(=N/S(=O)(=O)c2ccccc2)c2ccccc2)cc1	?	3.8%	-28.4%	?	-16.1%
Cc1[nH]c2ccccc2c1Cc1nnc(SCC(N)=O)o1	-2.6%	?	4.6%	44.7µM*	4.6%
Cc1cccc(NC(c2ccccc2C)c2ccc3ccc(C)nc3c2O)n1 (centres undefined)	nt	17.9%	nt	3.55µM*	nt
CCOC(=O)c1c(C)nc2ccccc2c1-c1ccccc1	14.2%	?	26.7%	1.4%	2.2%
Nc1ccc(N)c(C(=O)O)c1	?	-6.8%	-48.5%	17.8µM*	6.0%
COCCN(CCOC)Cc1c(O)ccc2c1O/C(=C\c1ccco1)C2=O	?	-9.1%	-19.1%	3.55µM*	6.7%
Cc1cc(/C=C2\SC(=S)NC2=O)c(C)n1-c1ccccc1	3.7%	7.6%	-42.7%	-25.7%	11.5%
COc1cc(/C=C/C(=O)OCC(=O)NC(=O)NC23CC4CC(CC(C4)C2)C3)ccc1OCC#N	-11.1%	-6.2%	8.91µM*	-1.6%	18.4%
CCCN(CCC)C(=O)Cn1c(=O)n(CCCCC(=O)NC2CCCC2)c(=O)c2ccccc21	1.0%	-1.2%	0.316µM*	0.9%	-4.6%
CC1CN(c2oc(COc3ccc(Cl)cc3Cl)nc2C#N)CC(C)O1 (centres undefined)	-3.7%	?	98.3%	-11.8%	1.7%
c1cncc(C(c2nnnn2C2CCCCC2)N2CCN3CCCC3C2)c1 (centres undefined)	2.9%	-5.0%	-4.6%	-21.6%	6.5%
CC1(C)CC(Nc2ccc(Nc3ccccc3)cc2)CC(C)(C)N1	-24.2%	-13.2%	1.8%	6.31µM*	nt
O=C1CC(c2ccc(F)cc2)CC2=C1C(c1ccc([N+](=O)[O-])o1)Nc1ccccc1N2 (centres undefined)	-8.6%	3.7%	-26.5%	15.8µM*	0.5%
N#CC1(C#N)COC23CCCCC2C1(C#N)C(=N)O3 (centres undefined)	?	?	-23.4%	56.2µM*	-12.6%
CCN(CC)C(=O)c1c(-c2ccccc2)c(-c2ccccc2)nn(C)c1=O	nt	18.9%	nt	1.0%	nt
O=C(COc1ccccc1F)Nc1ccc2[nH]c(=O)[nH]c2c1	nt	-17.2%	-20.2%	4.6%	-6.9%
Cc1ccccc1-c1oc(C)c(C)[n+]1[O-]	-5.6%	1.1%	-14.4%	25.1µM*	-1.4%
CN(CC(=O)Nc1ccccc1Br)C(=O)CCc1nc2ccccc2c(=O)[nH]1	nt	?	-9.5%	2.8%	-20.7%
O=C(CN1C(=O)CC(c2ccco2)Sc2ccccc21)Nc1ccccc1F (centres undefined)	-3.8%	-2.3%	-26.0%	25.1µM*	6.5%
O=c1c2c3c(sc2n(CCN2CCCCC2)c(=O)n1Cc1ccco1)CCCCC3	7.9%	0.5%	0.1%	6.8%	4.9%
CCN(CC)c1ccc(NS(=O)(=O)c2cc3[nH]c(=O)c(=O)[nH]c3cc2C)c(C)c1	nt	12.5%	nt	35.5µM*	nt
O=C1NC(=O)N(c2ccccc2)C(=O)/C1=C/c1ccoc1	-9.0%	-3.1%	-26.9%	-9.9%	-20.2%
NC(CO)C(=O)NNCc1ccc(O)c(O)c1O (centres undefined)	7.92µM*	?	-27.2%	0.316µM*	6.8%

Compound activity from PubChem BioAssay.
